Laboratory results published in the supplement of paper PMC9446081.
± gives the standard deviation of the averaged measurements.

Experiments:
Assay in all cases: relative enzymatic activity vs untreated control (fraction); higher = less inhibition
Conditions in all cases: 100 µM; incubation time: 2 h at 37 C
DNA gyrase = system: DNA gyrase
Method: (§1)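 In vitro enzymatic inhibition assays (ProFoldin kits) for 12 purified essential E. coli enzymes or complexes, each treated with 218 active antibacterial compounds at 100 µM for 2 h at 37°C. Read-outs were fluorescence or absorbance (phosphate detection, dye binding), converted to activity via standard curves and expressed relative to untreated DMSO controls.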

DNA helicase = DNA helicase (UniProt P0ACB1)
Chain of DNA helicase (P0ACB1 whole entry): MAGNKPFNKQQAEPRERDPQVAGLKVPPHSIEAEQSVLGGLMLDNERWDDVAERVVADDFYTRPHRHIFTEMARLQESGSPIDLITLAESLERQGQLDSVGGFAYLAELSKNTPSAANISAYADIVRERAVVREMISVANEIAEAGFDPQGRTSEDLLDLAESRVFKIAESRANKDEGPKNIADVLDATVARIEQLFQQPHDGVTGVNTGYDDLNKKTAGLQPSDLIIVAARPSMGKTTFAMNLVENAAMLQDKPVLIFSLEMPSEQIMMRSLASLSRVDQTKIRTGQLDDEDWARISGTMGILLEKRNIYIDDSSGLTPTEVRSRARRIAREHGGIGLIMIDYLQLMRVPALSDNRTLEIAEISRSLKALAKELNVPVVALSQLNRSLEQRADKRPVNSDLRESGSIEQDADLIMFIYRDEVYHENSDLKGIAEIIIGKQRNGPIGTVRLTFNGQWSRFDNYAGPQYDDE
Method: as §1

DNA ligase = DNA ligase (UniProt B1XA82)
Chain of DNA ligase (B1XA82 whole entry): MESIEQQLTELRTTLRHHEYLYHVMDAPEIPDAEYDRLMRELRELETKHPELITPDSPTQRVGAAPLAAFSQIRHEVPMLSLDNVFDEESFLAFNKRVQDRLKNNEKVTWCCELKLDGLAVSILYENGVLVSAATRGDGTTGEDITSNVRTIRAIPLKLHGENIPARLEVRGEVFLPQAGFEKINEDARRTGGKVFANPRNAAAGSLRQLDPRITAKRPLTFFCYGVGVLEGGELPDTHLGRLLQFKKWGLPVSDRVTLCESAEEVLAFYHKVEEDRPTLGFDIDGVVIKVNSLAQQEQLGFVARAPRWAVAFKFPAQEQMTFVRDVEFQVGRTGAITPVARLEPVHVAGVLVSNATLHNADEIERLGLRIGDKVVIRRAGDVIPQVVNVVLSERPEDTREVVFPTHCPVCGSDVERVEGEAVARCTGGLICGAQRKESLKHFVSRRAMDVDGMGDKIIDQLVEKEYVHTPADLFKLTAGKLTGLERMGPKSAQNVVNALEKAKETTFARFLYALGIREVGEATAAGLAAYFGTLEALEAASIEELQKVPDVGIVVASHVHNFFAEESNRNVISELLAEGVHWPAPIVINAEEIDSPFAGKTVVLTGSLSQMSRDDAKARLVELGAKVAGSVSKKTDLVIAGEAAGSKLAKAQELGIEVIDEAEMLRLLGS
Method: as §1

DNA polymerase = DNA polymerase (UniProt P10443)
Chain of DNA polymerase (P10443 whole entry): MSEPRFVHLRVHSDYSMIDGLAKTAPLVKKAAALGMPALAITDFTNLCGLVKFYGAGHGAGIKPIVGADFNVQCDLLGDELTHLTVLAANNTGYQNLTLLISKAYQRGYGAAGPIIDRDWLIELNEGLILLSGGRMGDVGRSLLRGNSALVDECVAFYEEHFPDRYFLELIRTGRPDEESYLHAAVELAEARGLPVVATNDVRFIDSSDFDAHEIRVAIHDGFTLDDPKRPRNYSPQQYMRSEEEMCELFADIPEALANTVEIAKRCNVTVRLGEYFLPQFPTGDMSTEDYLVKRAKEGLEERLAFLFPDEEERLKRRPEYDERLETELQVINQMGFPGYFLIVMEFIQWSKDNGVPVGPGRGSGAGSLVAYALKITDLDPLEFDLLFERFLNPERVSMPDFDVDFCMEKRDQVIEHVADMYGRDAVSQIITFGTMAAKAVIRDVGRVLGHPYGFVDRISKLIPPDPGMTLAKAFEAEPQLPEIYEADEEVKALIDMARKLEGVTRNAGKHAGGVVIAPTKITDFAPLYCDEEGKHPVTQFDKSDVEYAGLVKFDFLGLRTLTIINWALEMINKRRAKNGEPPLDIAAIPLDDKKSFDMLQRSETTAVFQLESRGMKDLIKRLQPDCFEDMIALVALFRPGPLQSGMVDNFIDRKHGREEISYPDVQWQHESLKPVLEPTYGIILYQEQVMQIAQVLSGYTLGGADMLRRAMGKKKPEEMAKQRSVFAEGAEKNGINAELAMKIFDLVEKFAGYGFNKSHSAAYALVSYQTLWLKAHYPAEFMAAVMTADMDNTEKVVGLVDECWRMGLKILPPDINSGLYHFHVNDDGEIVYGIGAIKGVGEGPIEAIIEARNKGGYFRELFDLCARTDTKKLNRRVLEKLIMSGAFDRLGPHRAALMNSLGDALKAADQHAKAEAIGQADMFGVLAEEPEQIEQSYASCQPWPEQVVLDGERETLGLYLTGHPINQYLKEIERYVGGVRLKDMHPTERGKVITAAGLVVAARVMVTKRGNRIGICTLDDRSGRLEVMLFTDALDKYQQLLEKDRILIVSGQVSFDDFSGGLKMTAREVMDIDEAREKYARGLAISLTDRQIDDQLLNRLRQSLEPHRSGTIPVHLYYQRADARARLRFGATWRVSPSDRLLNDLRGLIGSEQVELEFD
Method: as §1

DNA primase = DNA primase (UniProt P0ABS7)
Chain of DNA primase (P0ABS7 whole entry): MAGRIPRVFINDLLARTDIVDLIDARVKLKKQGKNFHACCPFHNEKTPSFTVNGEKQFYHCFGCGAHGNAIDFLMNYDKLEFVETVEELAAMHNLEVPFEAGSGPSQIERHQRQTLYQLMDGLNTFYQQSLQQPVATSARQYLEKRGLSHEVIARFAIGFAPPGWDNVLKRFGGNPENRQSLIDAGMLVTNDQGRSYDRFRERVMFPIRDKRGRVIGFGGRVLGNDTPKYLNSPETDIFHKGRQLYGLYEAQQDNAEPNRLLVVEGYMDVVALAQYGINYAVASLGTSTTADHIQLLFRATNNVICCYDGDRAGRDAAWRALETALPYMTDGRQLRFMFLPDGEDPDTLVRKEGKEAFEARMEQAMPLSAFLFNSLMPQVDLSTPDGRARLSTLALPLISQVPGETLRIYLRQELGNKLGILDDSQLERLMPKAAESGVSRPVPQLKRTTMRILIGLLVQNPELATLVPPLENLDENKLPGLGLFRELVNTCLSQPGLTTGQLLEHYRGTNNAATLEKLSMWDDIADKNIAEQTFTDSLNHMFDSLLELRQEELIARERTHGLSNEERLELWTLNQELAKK
Method: as §1

GlmU = GlmU (UniProt A7ZTU1)
Chain of GlmU (A7ZTU1 whole entry, looked up): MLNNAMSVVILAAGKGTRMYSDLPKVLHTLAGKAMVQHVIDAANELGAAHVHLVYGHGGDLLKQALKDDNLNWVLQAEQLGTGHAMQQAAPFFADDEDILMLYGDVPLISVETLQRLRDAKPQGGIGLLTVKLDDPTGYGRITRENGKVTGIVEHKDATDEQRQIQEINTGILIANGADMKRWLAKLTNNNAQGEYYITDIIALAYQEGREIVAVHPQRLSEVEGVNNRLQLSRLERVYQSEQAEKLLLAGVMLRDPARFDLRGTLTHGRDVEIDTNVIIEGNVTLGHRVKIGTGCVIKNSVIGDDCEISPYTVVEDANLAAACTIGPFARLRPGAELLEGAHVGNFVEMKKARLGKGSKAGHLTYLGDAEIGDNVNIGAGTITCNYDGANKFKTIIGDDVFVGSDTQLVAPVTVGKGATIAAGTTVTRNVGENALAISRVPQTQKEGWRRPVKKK
Method: as §1

Guanlyate kinase = Guanlyate kinase (UniProt Q0TBG1)
Chain of Guanlyate kinase (Q0TBG1 whole entry): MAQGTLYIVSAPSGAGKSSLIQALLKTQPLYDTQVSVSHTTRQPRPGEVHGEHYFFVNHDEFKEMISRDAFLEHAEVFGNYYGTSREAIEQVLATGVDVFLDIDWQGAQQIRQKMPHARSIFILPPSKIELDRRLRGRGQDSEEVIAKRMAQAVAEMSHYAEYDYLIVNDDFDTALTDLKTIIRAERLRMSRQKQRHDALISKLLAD
Method: as §1

MurA = MurA (UniProt Q3YX52)
Chain of MurA (Q3YX52 whole entry): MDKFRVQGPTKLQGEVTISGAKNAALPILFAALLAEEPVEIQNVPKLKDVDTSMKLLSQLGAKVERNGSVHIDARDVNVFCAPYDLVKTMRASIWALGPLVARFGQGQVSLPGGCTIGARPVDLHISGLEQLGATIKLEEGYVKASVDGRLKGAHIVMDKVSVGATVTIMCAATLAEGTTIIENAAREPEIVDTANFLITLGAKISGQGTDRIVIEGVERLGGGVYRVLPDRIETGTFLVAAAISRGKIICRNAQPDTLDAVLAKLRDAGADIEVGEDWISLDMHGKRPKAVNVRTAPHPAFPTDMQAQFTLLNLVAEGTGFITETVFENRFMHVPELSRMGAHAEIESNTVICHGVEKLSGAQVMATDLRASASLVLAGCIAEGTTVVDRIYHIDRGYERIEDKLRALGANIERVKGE
Method: as §1

MurD = molecular target: T1, MurD (UniProt P14900)
T1 sequence (whole entry): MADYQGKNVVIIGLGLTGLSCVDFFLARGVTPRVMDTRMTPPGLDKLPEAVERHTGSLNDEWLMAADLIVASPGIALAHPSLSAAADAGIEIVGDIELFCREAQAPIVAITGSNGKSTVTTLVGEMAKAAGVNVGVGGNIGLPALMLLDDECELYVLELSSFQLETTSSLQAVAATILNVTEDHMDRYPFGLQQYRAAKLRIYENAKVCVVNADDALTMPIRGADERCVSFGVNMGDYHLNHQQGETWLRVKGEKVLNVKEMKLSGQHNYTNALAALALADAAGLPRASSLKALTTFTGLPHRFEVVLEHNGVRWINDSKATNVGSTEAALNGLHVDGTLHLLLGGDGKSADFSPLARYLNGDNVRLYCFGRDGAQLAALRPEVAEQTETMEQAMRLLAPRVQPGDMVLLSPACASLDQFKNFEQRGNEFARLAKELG
Method: as §1

MurF = molecular target: T2, MurF (UniProt P11880)
T2 sequence (whole entry): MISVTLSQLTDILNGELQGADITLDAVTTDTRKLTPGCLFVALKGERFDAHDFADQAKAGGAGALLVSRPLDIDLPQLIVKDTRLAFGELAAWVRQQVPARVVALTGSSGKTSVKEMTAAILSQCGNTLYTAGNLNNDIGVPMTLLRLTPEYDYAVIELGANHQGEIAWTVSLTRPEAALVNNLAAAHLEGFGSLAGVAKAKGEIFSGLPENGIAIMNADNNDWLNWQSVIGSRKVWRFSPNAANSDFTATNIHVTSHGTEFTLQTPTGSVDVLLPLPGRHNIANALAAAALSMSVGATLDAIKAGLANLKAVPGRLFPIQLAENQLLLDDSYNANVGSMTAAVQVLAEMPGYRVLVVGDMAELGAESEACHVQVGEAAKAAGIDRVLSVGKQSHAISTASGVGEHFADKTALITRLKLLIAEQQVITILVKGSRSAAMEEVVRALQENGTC
Method: as §1

RNA polymerase = system: RNA polymerase
Method: as §1

| Structure (SMILES) | relative enzymatic activity (DNA gyrase) | relative enzymatic activity (DNA helicase) | relative enzymatic activity (DNA ligase) | relative enzymatic activity (DNA polymerase) | relative enzymatic activity (DNA primase) | relative enzymatic activity (GlmU) | relative enzymatic activity (Guanlyate kinase) | relative enzymatic activity (MurA) | relative enzymatic activity (MurD) | relative enzymatic activity (MurF) | relative enzymatic activity (RNA polymerase) |
| --- | --- | --- | --- | --- | --- | --- | --- | --- | --- | --- | --- |
| CC[C@H](C)C[C@H](C)CCCCCCCCC(=O)N[C@H]1C[C@@H](O)[C@@H](NCCN)NC(=O)[C@@H]2[C@@H](O)CCN2C(=O)[C@H]([C@H](O)CCN)NC(=O)[C@H]([C@H](O)[C@@H](O)c2ccc(O)cc2)NC(=O)[C@@H]2C[C@@H](O)CN2C(=O)[C@H]([C@@H](C)O)NC1=O | 0.131 ± 0.067 | 0.0208 ± 0.022 | 0.699 ± 0.13 | 0.2437 ± 0.00079 | 0.766 ± 0.017 | 1.03 ± 0.013 | 1.09 ± 0.022 | 0.522 ± 0.47 | 0.706 ± 0.5 | 1.39 ± 0.62 | 0.408 ± 0.013 |
| COC1(NC(=O)C(C(=O)[O-])c2ccc(O)cc2)C(=O)N2C(C(=O)[O-])=C(CSc3nnnn3C)COC21.[Na+].[Na+] (stereo not drawn) | 1.04 ± 0.15 | 0.607 ± 0.17 | 1.25 ± 0.16 | 1.27 ± 0.34 | 0.693 ± 0.17 | 0.998 ± 0.085 | 1.02 ± 0.11 | 0.069 ± 0.017 | 0.584 ± 0.39 | 0.913 ± 0.23 | 0.848 ± 0.071 |
| CC(C)(O/N=C(\C(=O)N[C@@H]1C(=O)N2C(C(=O)O)=C(C[N+]3(CCNC(=O)c4ccc(O)c(O)c4Cl)CCCC3)CS[C@H]12)c1csc(N)n1)C(=O)O | 0.401 ± 0.11 | 0.506 ± 0.075 | 0.933 ± 0.058 | 1.05 ± 0.32 | 0.753 ± 0.013 | 0.92 ± 0.062 | 0.834 ± 0.094 | 0.0569 ± 0.016 | 0.515 ± 0.35 | 1.01 ± 0.23 | 0.672 ± 0.082 |
| CN(C)c1cc(CNCC(C)(C)C)c(O)c2c1C[C@H]1C[C@H]3[C@H](N(C)C)C(=O)[C@H](C(N)=O)C(=O)[C@@]3(O)C(=O)[C@@H]1C2=O | 0.256 ± 0.0049 | 0.355 ± 0.04 | 0.862 ± 0.018 | 1.09 ± 0.3 | 0.671 ± 0.07 | 0.9877 ± 0.0037 | 0.49613 ± 0.0003 | 0.133 ± 0.025 | 0.578 ± 0.38 | 1.23 ± 0.068 | 0.289 ± 0.1 |
| O=C1OCCN1N=Cc1ccc([N+](=O)[O-])o1 | 1.13 ± 0.099 | 0.454 ± 0.088 | 1.02 ± 0.015 | 1.35 ± 0.37 | 0.747 ± 0.22 | 0.974 ± 0.017 | 1.01 ± 0.042 | 0.649 ± 0.12 | 0.565 ± 0.37 | 0.947 ± 0.16 | 0.941 ± 0.097 |
| C[C@H]1[C@H](NC(=O)/C(=N\OC(C)(C)C(=O)O)c2csc(N)n2)C(=O)N1S(=O)(=O)O | 0.898 ± 0.25 | 0.534 ± 0.15 | 0.815 ± 0.086 | 1.23 ± 0.28 | 0.8444 ± 0.0011 | 1.04 ± 0.031 | 1.04 ± 0.021 | 0.47 ± 0.14 | 0.623 ± 0.45 | 1.13 ± 0.55 | 0.869 ± 0.072 |
| CC1CCc2c(N3CCC(O)CC3)c(F)cc3c(=O)c(C(=O)O)cn1c23 (stereo not drawn) | 0.0257 ± 0.036 | 0.552 ± 0.1 | 0.916 ± 0.018 | 1.19 ± 0.29 | 0.8373 ± 0.0067 | 0.9778 ± 0.0021 | 0.957 ± 0.071 | 0.8065 ± 0.0039 | 0.566 ± 0.37 | 1.102 ± 0.0015 | 0.85 ± 0.059 |
| Cc1cn(C2CC(N=[N+]=[N-])C(CO)O2)c(=O)[nH]c1=O (stereo not drawn) | 0.801 ± 0.34 | 0.472 ± 0.1 | 1.38 ± 0.076 | 1.3 ± 0.36 | 0.692 ± 0.18 | 1.002 ± 0.0012 | 0.865 ± 0.097 | 0.77 ± 0.043 | 0.573 ± 0.35 | 0.97 ± 0.2 | 0.887 ± 0.0091 |
